From PubChem BioAssay (NCATS)
Where “and” joins values, the source holds several entries; their conditions need not be identical. Equal entries are not always repeated. Records with an inconclusive call do not appear. Calls of active or inactive are those of the source. Unless noted, calls follow the shape of the dose curve; as a rule, active = well fitted curve in the direction sought with a large enough effect; inconclusive = small, poorly fitted or top-dose-only effect, or another doubt; inactive = no such curve, though single readings can be large; an effect the other way counts as inactive or inconclusive.

Key:
[1] = tested on: Zika virus NS2B-NS3 protease; assay: Primary screen GU AMC qHTS for Zika virus inhibitors (AID 1347154); also: nearly all actives have a fitted effect of over 70% in size; also: potency is read from the fitted curve at half-maximal effect;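 as to activity change, negative = inhibition: 0% = no-inhibitor control and -100% = no-enzyme control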
In short: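 Fluorogenic AMC-substrate cleavage by noncovalent NS2B-NS3 protease complex (25 nM, pH 8.0 Tris buffer with Tween 20) followed for 15 minutes at room temperature (~20% conversion). Percent inhibition from ex340/em450 signal change, fitted by 4-parameter Hill equation.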

[2] = Primary qHTS for small molecule stabilizers of the endoplasmic reticulum resident proteome: Secreted ER Calcium Modulated Protein (SERCaMP) assay (AID 1508630); also: % is scaled to controls: 0 for no effect and ±100 for the full control effect
In short: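 GLuc-SERCaMP-expressing SH-SY5Y cells, pretreated 16 h with compound, are challenged with thapsigargin to empty ER calcium stores; after 4 h, coelenterazine is added directly to the medium and luminescence is imaged.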

[3] = target: Cytochrome P450 1A2 (Homo sapiens) (UniProt P05177); assay: p450-cyp1a2 (AID 410; calls by dose curve; also: potency is read from the fitted curve at half-maximal effect;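 as to activity change, negative = inhibition: -100% = full effect of reference inhibitor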)
Cytochrome P450 1A2 (Homo sapiens), sequence (P05177 whole entry, looked up): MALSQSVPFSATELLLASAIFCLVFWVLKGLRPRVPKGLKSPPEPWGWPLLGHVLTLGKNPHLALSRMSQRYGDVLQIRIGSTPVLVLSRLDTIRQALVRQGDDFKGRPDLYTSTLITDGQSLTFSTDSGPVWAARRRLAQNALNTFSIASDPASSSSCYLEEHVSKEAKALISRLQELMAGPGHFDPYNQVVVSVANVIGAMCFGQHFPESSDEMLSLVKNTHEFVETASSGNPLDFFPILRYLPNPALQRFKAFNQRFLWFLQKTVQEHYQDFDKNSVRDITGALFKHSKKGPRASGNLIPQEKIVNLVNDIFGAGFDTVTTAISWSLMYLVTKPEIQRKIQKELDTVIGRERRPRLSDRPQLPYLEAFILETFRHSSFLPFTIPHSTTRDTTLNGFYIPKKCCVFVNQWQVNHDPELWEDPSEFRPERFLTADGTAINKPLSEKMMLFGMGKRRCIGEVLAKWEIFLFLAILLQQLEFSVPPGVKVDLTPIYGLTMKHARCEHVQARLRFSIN
In short: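 20nM CYP1A2 with 100uM Luciferin-ME (at Km) in 100mM KPO4; compound preincubated 10 min, NADPH regeneration added, 60 min at room temperature. Luciferin quantified by luminescence after detection reagent; normalized to 57 uM furafylline.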

[4] = target: Glucocorticoid receptor (Homo sapiens) (UniProt P04150); assay: GR-GFP Redistribution (AID 450;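 active = compounds whose dose series gives a full or clear partial fitted curve of increased nuclear translocation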; also: potency is read from the fitted curve at half-maximal effect); conditions: U2OS GR-GFP nuclear translocation, laser cytometry, 2 h
Glucocorticoid receptor (Homo sapiens), sequence (P04150 whole entry, looked up, the tested form may be a part): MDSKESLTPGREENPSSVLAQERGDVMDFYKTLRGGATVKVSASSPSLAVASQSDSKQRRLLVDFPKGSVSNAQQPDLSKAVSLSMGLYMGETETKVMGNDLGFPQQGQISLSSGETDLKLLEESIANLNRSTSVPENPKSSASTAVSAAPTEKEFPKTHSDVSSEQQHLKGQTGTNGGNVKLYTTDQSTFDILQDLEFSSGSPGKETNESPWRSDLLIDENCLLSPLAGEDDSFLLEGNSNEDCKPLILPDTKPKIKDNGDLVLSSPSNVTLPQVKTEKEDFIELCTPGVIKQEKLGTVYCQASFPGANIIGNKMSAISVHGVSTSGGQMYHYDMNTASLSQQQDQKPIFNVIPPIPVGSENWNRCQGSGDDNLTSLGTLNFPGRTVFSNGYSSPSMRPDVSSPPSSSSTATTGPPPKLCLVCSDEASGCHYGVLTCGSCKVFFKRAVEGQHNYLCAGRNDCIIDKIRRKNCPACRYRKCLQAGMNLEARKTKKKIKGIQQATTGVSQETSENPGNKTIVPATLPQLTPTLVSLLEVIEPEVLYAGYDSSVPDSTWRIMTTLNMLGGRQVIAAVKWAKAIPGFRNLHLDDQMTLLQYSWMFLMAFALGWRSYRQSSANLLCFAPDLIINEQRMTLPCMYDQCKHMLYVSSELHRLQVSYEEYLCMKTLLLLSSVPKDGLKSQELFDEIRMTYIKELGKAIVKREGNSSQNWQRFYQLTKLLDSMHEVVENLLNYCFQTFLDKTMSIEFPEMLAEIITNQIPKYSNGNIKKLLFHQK

[5] = target: Glucocorticoid receptor (Homo sapiens) (UniProt P04150); assay: GR-EFC Redistribution (AID 451; calls by dose curve; also: potency is read from the fitted curve at half-maximal effect); conditions: CHO-K1 GR-EFC translocation, beta-gal luminescence, 2 h
In short: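 Translocation of GR-ED fusion to nuclear EA restores b-gal, read by luminescence after 1 h room-temperature detection. Engineered CHO-K1 biosensor cells, 1,000/well, exposed 2 h at 37 C to titrations up to 46 uM final.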

[6] = target: Mitogen-activated protein kinase 10 (Mus musculus) (UniProt Q61831); assay: JNK3 AlphaScreen Assay (AID 530; active = well fitted curve in either direction with a large enough effect, not every such curve was filed as active;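 also: kinase came from lysate of stimulated human HepG2 cells; signal reports phosphorylation of biotinylated GST-cJun 1-79 at Ser73 with 10 µM ATP; % is scaled to controls: 0 for no effect and ±100 for the full control effect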)
In short: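 Compound titrations were preincubated 15 minutes at room temperature with substrate, antibody and pre-activated JNK3-containing HepG2 lysate. Reactions were started with 10 uM ATP and stopped with EDTA-containing bead buffer for AlphaScreen detection.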

[7] = target: 3',5'-cyclic-AMP phosphodiesterase 4B (Homo sapiens) (UniProt Q07343); assay: qHTS Assay for Inhibitors of PDE-IV (AID 607; active = well fitted activation curve with a large enough effect in the main read-out, with a control signal flat, not every such curve was filed as active; also: % of control where 0% means no effect)
3',5'-cyclic-AMP phosphodiesterase 4B (Homo sapiens), sequence (Q07343 whole entry, looked up): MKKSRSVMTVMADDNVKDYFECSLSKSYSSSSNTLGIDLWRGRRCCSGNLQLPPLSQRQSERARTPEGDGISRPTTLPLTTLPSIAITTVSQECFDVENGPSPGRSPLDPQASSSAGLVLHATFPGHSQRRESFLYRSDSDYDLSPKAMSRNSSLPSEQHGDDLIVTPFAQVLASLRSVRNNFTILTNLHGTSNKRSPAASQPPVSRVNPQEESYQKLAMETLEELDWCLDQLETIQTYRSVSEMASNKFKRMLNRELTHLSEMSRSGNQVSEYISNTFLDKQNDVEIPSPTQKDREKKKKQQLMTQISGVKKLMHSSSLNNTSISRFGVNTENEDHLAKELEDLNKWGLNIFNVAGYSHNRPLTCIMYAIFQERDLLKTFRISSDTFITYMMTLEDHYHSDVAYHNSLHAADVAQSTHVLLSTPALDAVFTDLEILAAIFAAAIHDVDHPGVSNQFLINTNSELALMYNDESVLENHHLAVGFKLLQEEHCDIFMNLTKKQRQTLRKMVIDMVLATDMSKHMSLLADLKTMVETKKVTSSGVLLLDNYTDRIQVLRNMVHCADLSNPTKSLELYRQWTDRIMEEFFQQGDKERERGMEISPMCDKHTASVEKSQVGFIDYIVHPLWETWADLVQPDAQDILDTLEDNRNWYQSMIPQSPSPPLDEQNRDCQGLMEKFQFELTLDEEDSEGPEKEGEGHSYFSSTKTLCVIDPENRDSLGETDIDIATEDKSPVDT
In short: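 Live HEK293 cells with a modified cyclic nucleotide-gated (CNG) channel report intracellular cAMP via membrane-potential dye fluorescence (ex 535/em 590 nm). Endogenous PDE-IV was targeted. Compounds were tested at up to 22.9 uM final; RO 20-1724 100 uM served as control.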

[8] = target: Ubiquitin carboxyl-terminal hydrolase 1 (Homo sapiens) (UniProt O94782); assay: Inhibitors of USP1/UAF1: Pilot qHTS (AID 504865);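 also: rhodamine fluorescence freed from ubiquitin-rhodamine substrate followed over time; top concentration of the series differs between compounds; % is scaled to controls: 0 for no effect and ±100 for the full control effect; nearly all actives have a fitted effect of over 35% in size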
Ubiquitin carboxyl-terminal hydrolase 1 (Homo sapiens), sequence (O94782 whole entry, looked up): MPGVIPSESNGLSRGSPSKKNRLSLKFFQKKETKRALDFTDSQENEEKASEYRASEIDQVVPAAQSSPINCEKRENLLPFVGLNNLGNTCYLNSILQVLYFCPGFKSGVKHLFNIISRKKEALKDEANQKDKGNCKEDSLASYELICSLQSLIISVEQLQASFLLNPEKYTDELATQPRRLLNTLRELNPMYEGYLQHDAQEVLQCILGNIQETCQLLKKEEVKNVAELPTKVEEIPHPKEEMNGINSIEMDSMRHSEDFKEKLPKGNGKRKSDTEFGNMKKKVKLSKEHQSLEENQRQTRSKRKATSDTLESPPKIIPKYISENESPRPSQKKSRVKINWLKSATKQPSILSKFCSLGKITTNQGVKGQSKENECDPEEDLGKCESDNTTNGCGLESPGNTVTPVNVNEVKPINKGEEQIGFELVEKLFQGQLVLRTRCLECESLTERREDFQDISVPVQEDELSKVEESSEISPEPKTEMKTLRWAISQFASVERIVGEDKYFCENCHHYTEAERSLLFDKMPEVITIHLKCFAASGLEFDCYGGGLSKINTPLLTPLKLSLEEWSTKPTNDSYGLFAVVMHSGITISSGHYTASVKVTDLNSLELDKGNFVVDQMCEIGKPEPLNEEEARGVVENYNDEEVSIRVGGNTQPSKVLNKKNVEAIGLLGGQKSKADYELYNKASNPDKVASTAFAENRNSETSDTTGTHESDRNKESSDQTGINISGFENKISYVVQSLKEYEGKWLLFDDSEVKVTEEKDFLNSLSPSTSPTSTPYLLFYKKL
In short: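 Deubiquitinase activity followed as kinetic rhodamine fluorescence release from 150 nM Ub-Rho. 1 nM USP1/UAF1 with compound, after 15 min room-temperature preincubation, in HEPES pH 7.8 buffer containing TCEP, EDTA, BSA and Tween-20.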

[9] = target: DNA dC->dU-editing enzyme APOBEC-3G (Homo sapiens) (UniProt Q9HC16); assay: qHTS for inhibitors of Vif-A3G interactions: Validation (AID 588379); also: 0% is about no effect
DNA dC->dU-editing enzyme APOBEC-3G (Homo sapiens), sequence (Q9HC16 whole entry, looked up): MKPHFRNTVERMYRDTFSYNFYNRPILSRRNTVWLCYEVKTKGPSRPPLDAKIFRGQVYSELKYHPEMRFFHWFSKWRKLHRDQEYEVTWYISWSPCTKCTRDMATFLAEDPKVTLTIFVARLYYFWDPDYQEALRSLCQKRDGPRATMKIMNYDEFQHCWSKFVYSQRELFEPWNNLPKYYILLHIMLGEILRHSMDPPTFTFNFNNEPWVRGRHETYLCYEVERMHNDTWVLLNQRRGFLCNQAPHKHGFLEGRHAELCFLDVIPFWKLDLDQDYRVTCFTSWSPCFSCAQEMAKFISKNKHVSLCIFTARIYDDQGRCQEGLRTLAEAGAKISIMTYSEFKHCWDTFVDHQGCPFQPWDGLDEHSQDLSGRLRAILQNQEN
In short: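 HeLa cells stably expressing Vif and A3G-eYFP, 700 cells/well, incubated overnight at 37 deg C, then exposed to compound overnight at 37 deg C. Inhibition of Vif-mediated degradation read as increased yellow fluorescence (Ex 488/Em 500-530) by laser-scanning cytometry.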

[10] = AP1 Signaling Pathway (AID 357; active = well fitted curve in either direction with a large enough effect, not every such curve was filed as active;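 also: ME-180 reporter cells stimulated with EGF at its EC50 level; % is scaled to controls: 0 for no effect and ±100 for the full control effect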)
In short: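 First, ME-180 AP-1-bla cells were cultured overnight at 37 °C in low-serum Opti-MEM. Next, titrated compounds with EC50 EGF were incubated 5 hours. Finally, CCF4 was added for 2.5 hours and the 460/530 nm ratio recorded.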

[11] = NFAT Signaling Pathway (AID 444; active = well fitted curve in either direction with a large enough effect, not every such curve was filed as active;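 also: carbachol stimulus at about its EC50 of 1 µM final; % is scaled to controls: 0 for no effect and ±100 for the full control effect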); conditions: Jurkat NFAT-bla M1, carbachol, beta-lactamase ratio, 5 h; at 38 µM (top of the series)
In short: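 Read-out: CCF4 FRET ratio (460 nm/530 nm) after 1 h RT dye loading, used for %activity and AC50 from titration series. Cells: Jurkat NFAT-β-lactamase/M1 line, treated with compound plus 1 uM carbachol for 5 h, 37 °C.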

[12] = Stat Signaling Pathway (AID 446; active = well fitted curve in either direction with a large enough effect, not every such curve was filed as active)
In short: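 IL-6/STAT signaling read in ME-180 cells via an SIE beta-lactamase reporter. Stimulus was 40 pM IL-6 (its AC50) for 5 hrs, so both activation and inhibition register.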

[13] = target: Guanine nucleotide-binding protein G(i) subunit alpha-1 (Homo sapiens) (UniProt P63096); assay: qHTS Assay for Inhibitors of RGS12 GoLoco Motif Activity (Green Fluorophore) (AID 879);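 also: 0% = labeled peptide with Gαi1 and full inhibition = labeled peptide alone without protein; negative values mean loss of peptide binding seen as reduced polarization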
Guanine nucleotide-binding protein G(i) subunit alpha-1 (Homo sapiens), sequence (P63096 whole entry, looked up): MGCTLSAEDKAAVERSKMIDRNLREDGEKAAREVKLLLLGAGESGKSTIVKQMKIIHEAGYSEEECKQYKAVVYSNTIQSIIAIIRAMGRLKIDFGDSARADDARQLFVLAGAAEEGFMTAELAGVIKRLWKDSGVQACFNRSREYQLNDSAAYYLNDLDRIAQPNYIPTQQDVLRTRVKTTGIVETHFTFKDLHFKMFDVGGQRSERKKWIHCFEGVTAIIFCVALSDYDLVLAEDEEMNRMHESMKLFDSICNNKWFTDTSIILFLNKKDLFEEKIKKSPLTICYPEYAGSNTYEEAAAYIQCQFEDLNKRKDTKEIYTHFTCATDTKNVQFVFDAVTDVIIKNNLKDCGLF
In short: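 Fluorescence polarization assay: 50 nM Gαi1 with 10 nM FITC-labeled RGS12 GoLoco peptide in 10 mM Tris pH 7.5, 150 mM NaCl, 0.1 mM GDP, 0.05% NP40, 10 min at room temperature with compound.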

[14] = target: Pyruvate kinase (Leishmania mexicana) (UniProt Q27686); assay: qHTS Validation Assay for Inhibitors of Leishmania Mexicana Pyruvate Kinase (AID 945);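 also: 0% = DMSO only neutral control wells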
Pyruvate kinase (Leishmania mexicana), sequence (Q27686 2-499 E452W): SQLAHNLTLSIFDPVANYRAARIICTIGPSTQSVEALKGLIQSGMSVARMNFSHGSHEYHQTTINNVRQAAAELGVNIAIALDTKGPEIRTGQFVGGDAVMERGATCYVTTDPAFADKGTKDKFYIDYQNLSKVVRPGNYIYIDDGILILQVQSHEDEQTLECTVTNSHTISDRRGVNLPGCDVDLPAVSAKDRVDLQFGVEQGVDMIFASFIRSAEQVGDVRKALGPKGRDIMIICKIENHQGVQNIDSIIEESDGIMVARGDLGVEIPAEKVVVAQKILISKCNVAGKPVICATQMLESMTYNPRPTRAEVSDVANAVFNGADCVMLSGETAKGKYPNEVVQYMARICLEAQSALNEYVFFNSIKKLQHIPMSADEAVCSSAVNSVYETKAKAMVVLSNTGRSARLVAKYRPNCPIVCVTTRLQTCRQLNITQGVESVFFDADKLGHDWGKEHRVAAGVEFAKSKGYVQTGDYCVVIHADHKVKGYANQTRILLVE
In short: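 Compounds are tested as eight-point concentration series. Reactions contain 0.2 nM LmPYK E451W, 0.5 mM PEP, 0.1 mM ADP, 7 mM MgCl2 and 50 mM KCl at pH 7.2, run 1 h at room temperature, then read by PKLight luminescence.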

[15] = target: Alpha-galactosidase (Coffea arabica) (UniProt Q42656); assay: Counterscreen for Glucocerebrosidase Inhibitors: qHTS Assay for Coffee Bean alpha-Galactosidase at pH 4.5 (AID 957);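 also: plate controls were enzyme alone for no effect and no enzyme for full effect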
Alpha-galactosidase (Coffea arabica), sequence (Q42656 whole entry, looked up): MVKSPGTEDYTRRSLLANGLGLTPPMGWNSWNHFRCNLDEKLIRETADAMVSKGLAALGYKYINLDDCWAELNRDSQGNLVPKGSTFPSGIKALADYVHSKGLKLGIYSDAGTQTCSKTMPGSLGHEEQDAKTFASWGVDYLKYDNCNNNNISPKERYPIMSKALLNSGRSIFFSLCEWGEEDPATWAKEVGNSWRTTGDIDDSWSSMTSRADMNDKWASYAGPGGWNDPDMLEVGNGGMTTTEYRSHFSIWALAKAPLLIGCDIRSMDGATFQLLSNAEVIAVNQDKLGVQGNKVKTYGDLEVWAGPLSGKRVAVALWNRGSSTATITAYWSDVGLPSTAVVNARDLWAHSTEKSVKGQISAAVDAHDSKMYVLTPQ
In short: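 Coffee bean enzyme (2 nM) with 80 uM 4-methylumbelliferyl alpha-D-galactopyranoside in 50 mM citric acid, 0.005% Tween-20, pH 4.5, 20 min at room temperature; compounds 0.7 nM–77 uM. Stopped at pH 10, fluorescence 365/440 nm; AC50 from Hill fits.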

[16] = target: Alpha-galactosidase A (Homo sapiens) (UniProt P06280); assay: Counterscreen for Glucocerebrosidase Inhibitors: qHTS Assay for Human alpha-Galactosidase at pH 4.5 (AID 992); also: 0% is about no effect
Alpha-galactosidase A (Homo sapiens), sequence (P06280 whole entry, looked up): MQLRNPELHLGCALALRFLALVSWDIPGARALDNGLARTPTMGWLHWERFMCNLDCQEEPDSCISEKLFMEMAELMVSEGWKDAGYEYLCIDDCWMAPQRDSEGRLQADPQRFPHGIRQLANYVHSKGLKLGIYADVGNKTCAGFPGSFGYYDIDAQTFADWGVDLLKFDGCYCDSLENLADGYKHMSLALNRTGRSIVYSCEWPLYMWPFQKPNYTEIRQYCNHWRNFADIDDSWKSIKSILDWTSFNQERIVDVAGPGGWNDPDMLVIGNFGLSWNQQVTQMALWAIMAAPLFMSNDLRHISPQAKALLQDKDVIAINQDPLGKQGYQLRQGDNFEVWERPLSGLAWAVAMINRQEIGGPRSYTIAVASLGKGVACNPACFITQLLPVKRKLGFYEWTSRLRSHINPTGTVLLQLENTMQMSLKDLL
In short: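 Read-out is 4-methylumbelliferone fluorescence (365 nm excitation, 440 nm emission) after a pH 10 NaOH/glycine stop. Reactions held 2 nM enzyme and 80 uM substrate at pH 4.5 for 20 min at room temperature.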

[17] = target: alpha-glucosidase (Oryza sativa, rice) (UniProt Q653V4); assay: Counterscreen for Glucocerebrosidase Inhibitors: qHTS Assay for Rice alpha-Glucosidase at pH 5.0 (AID 997);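 also: 0% = full activity with enzyme and -100% = basal without enzyme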
In short: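 Rice alpha-glucosidase (4 nM final) with 400 uM 4-methylumbelliferyl-alpha-D-glucopyranoside in citrate buffer pH 5.0, 20 min at room temperature, stopped at pH 10; fluorescence 365/440 nm, compounds 0.7 nM–77 uM, AC50 from Hill fits.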

[18] = target: Alpha-galactosidase (Coffea arabica) (UniProt Q42656); assay: Counterscreen for Glucocerebrosidase Inhibitors: qHTS Assay for Coffee Bean alpha-Galactosidase at pH 5.9 (AID 998);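 also: plate controls were uninhibited enzyme for no effect and no-enzyme basal signal for full effect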
In short: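 Compounds were titrated from 0.7 nM to 77 uM against green coffee bean alpha-galactosidase (2 nM) using 80 uM fluorogenic 4-methylumbelliferyl substrate. After 20 min at room temperature, reactions were stopped at pH 10 and read by fluorescence.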

[19] = qHTS Assay for Lipid Storage Modulators (AID 1519; calls by dose curve); conditions: Drosophila S3 cells, BODIPY lipid droplet/cell ratio, laser cytometry, cells loaded with oleic acid; for activity change, negative = inhibition: at 57.5 µM (top of the series)
In short: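 Cells seeded at 5,000 per well were treated with compounds over a concentration series and loaded with oleic acid (400 uM, as added). Lipid droplet fluorescence (488 nm excitation, 500-530 nm channel) was read by laser-scanning cytometry and normalized to 20 uM Triacsin C.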

[20] = target: Pyruvate kinase PKM (Homo sapiens) (UniProt P14618); assay: qHTS Assay for Activators of Human Muscle Pyruvate Kinase (AID 954; active = well fitted curve in the direction sought with a large enough effect, not every such curve was filed as active;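 also: 0% = uninhibited enzyme and -100% = no enzyme or full thiadiazolimine inhibition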)
In short: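 Enzyme was run at intermediate activity so both inhibitors and activators could be detected. ATP formed from ADP and PEP by 0.1 nM human PKM2 during a 1 h room-temperature incubation was quantified by coupled luciferase luminescence.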

[21] = measured here: cell count channel max response
[22] = measured here: lipid channel max response

O=C1CC[C@@]2(O)[C@H]3Cc4ccc(O)c5c4C2(CCN3CC2CC2)[C@H]1O5
inactive: Potency [1] | Potency [2]

C=C1[C@@H](O)C2C=CC[C@H](C)C(=O)[C@@](C)(O)C=C[C@@H](OC(C)=O)[C@@]23C(=O)N[C@H](Cc2ccccc2)[C@@H]3[C@@H]1C (some centres not stated)
inactive: Potency [3] | Potency [4] > 46 µM | Potency [5] > 46 µM | outcome [6] | Potency [7] | Potency [8] | Potency [9] | Potency [1] | Potency [2]

C/C(=C\C=C/[C@@H](C)C(=O)O)[C@H]1CN[C@H](C(=O)O)[C@@H]1CC(=O)O
inactive: Potency [3] | Potency [4] > 46 µM | Potency [5] > 46 µM | outcome [6] | Potency [8] | Potency [9] | Potency [1] | Potency [2]

O=C1CC[C@@]2(O)[C@H]3Cc4ccc(O)c5c4[C@@]2(CCN3CC2CC2)[C@@H]1O5
inactive: outcome [10] | activity change, negative = inhibition [11] 8.31% | outcome [12] | outcome [6] | Potency [7] | outcome [13] | outcome [14] | outcome [15] | outcome [16] | outcome [17] | outcome [18] | Potency [8] | Potency [9] | Potency [1] | Potency [2]

c1ccc([C@H]2CNCc3ccccc32)cc1
inactive: Potency [3] | Potency [4] > 46 µM | Potency [5] > 46 µM | outcome [6] | Potency [8] | Potency [9] | Potency [1] | Potency [2]

CC[C@@H](CO)NC(=O)[C@H]1C=C2c3cccc4[nH]cc(c34)C[C@H]2N(C)C1
active: Potency [1] 29.9 µM
inactive: Potency [4] > 46 µM | Potency [5] > 46 µM | Potency [7] | Potency [9] | Potency [2]

C=C(C)[C@H]1C2C(=O)O[C@H]1[C@H]1OC(=O)[C@@]34O[C@@H]3C[C@]2(O)[C@@]14C
inactive: Potency [8] | Potency [9] | Potency [1] | Potency [2]

Cc1ncc(C[n+]2csc(CCO)c2C)c(=O)[nH]1
inactive: Potency [1] | Potency [2]

N[C@H](Cc1o[nH]c(=O)c1Cl)C(=O)O
4.87%: max response [19, 22]
inactive: Potency [3] | Potency [4] > 46 µM | Potency [5] > 46 µM | outcome [6] | Potency [7] | activity change, negative = inhibition [19] -0.357% | Potency [8] | Potency [9] | Potency [1]
4.55%: max response [19, 21]

CC(C)[C@@H]1CN[C@H](C(=O)O)[C@@H]1CC(=O)O
14.8%: max response [19, 21]
17.2%: max response [19, 22]
inactive: Potency [4] > 46 µM | Potency [5] > 46 µM | outcome [6] | activity change, negative = inhibition [19] 5.36% | Potency [8] | Potency [9] | Potency [1]

Cn1cc(C(=O)C(=O)N[C@H]2CN3CCC2CC3)c2ccccc21
inactive: Potency [4] > 46 µM | Potency [5] > 46 µM | outcome [6] | Potency [8] | Potency [9] | Potency [1] | Potency [2]
active: Potency [3] 15.8 µM

Cc1o[nH]c(=O)c1C[C@@H](N)C(=O)O
inactive: Potency [3] | Potency [4] > 46 µM | Potency [5] > 46 µM | outcome [6] | Potency [7] | activity change, negative = inhibition [19] -2.31% | Potency [9] | Potency [1]
0.175%: max response [19, 22]
-0.22%: max response [19, 21]

N#CC(C#N)=NNc1ccc(OC(F)(F)F)cc1
inactive: Potency [1] | Potency [2]

N[C@@]1(C(=O)O)CC[C@H](C(=O)O)C1
-9.77% and 22.3% and -1.79%: max response [19, 21]
inactive: Potency [3] | Potency [4] > 46 µM | Potency [5] > 46 µM | outcome [6] | Potency [7] | outcome [13] | outcome [14] | outcome [20] | outcome [15] | outcome [16] | outcome [17] | outcome [18] | activity change, negative = inhibition [19] 1.47% and 9.82% and 2.9% | Potency [8] | Potency [9] | Potency [1]
-7.89% and 39.1% and -2.3%: max response [19, 22]

NCCCP(=O)(O)CC1CCCCC1
inactive: Potency [4] > 46 µM | Potency [5] > 46 µM | outcome [6] | Potency [7] | Potency [8] | Potency [9] | Potency [1] | Potency [2]

C#CCN1C(C)=C(C(=O)CCO)[C@@H](c2cccc(-n3oo3)c2)C(C(=O)OC)=C1C
inactive: Potency [4] > 46 µM | Potency [5] > 46 µM | outcome [6] | Potency [9] | Potency [1] | Potency [2]

CN[C@@H]1C[C@H](c2ccc(Cl)c(Cl)c2)c2ccccc21
inactive: Potency [4] > 46 µM | Potency [5] > 46 µM | Potency [9] | Potency [1] | Potency [2]

O=C(/C=C\c1ccc(Cl)cc1)N[C@@]12CCC(=O)[C@@H]3Oc4c(O)ccc5c4[C@@]31CCN(CC1CC1)[C@@H]2C5
active: Potency [4] 1.63 µM
inactive: Potency [5] > 46 µM | outcome [6] | Potency [8] | Potency [9] | Potency [1] | Potency [2]

C[C@H](N)Cc1c[nH]c2ccc(O)cc12
20.6%: max response [19, 21]
23.2%: max response [19, 22]
inactive: outcome [10] | Potency [3] | activity change, negative = inhibition [11] 3.63% | outcome [12] | Potency [4] > 46 µM | Potency [5] > 46 µM | outcome [6] | Potency [7] | outcome [13] | outcome [14] | outcome [20] | outcome [15] | outcome [16] | outcome [17] | outcome [18] | activity change, negative = inhibition [19] 0.648% | Potency [9] | Potency [1]

CCOC(OCC)P(=O)(O)CCCN
inactive: Potency [4] > 46 µM | Potency [5] > 46 µM | outcome [6] | Potency [8] | Potency [9] | Potency [1] | Potency [2]

c1ccc(CCCCN2CCC(c3ccccc3)CC2)cc1
active: Potency [3] 15.8 µM
inactive: Potency [4] > 46 µM | Potency [5] > 46 µM | outcome [6] | Potency [9] | Potency [1] | Potency [2]
